This is an account of results in PubChem BioAssay.

By viability is commonly meant a read-out of living cells in per cent, often relative to untreated cells. As usually defined, the inhibition is the change of the read-out against control, counted positive when it falls.

The structures appear in SMILES notation. “And” between values parts separate entries of the source, which are not always exact repeats. Identical values can stand only once. The source made the active and inactive calls. Cut-off read from the data, not from the text of the source, unless noted: active = nuclear beta-catenin stimulation mostly above about 4.2% (no sharp cut-off); inactive = mostly below about 10%.

Assay [1] in a line: P. berghei load reduction in hepatocytes – cell-based, HepG2, luciferase luminescence, HepG2 viability, primary screen (AID 624349; in the data active = parasite load remaining mostly below about 12%, no sharp cut-off; inactive = mostly above about 10%;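 note: 100% = mean of DMSO negative control wells on the same plate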). As to conditions: P. berghei liver stage in HepG2, luciferase luminescence, concentration not given here; parasite load remaining: stronger effect = lower value; viability: measured here: HepG2 viability without parasites.
Assay [2] is described as follows: Wnt pathway potentiators raising nuclear beta-catenin – imaging, WNT3A-conditioned medium, mouse C2C12, NPC library, primary screen (AID 1117326). As to conditions: stronger effect = higher value.
The nature of assay [3]: stimulators of insulin release from INS-1E, primary screen, cell-based, 5 mM glucose, NPC library (AID 1117329;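 active = compound raises insulin release from rat beta cells at 5 mM glucose, no numeric limit stated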). As to conditions: rat INS-1E insulin secretion, at 10 µM, stronger effect = higher value.
The nature of assay [4]: growth inhibition of GSK3B-pretreated HCT116 cells – cell-based, CellTiter-Glo, 0.2 to 20 µM (AID 1117336;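 active = compounds lowering colon cancer cell viability after pretreatment blocking the GSK3B kinase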). Particulars: HCT116 viability after GSK3B inhibitor, at 20 µM, stronger effect = higher value. (In general: In ATP-based viability assays light output follows the ATP content of the culture.)
Assay [5] is described as follows: inhibition of endothelial tube formation, primary screen, imaging, VEGF stimulated, CD31 staining, tube area, NPC library (AID 1117340;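 active = compound that reduces growth-factor-driven endothelial tube area in a mixed cell culture, no cutoff stated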). As to conditions: VEGF-stimulated ADSC/ECFC co-culture, at 10 µM, stronger effect = higher value.
Assay [6] in a line: GLP1 release stimulators, primary, NCI-H716, NPC library (AID 1117341;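 active = compound raises GLP1 secretion from the human gut endocrine cells, with no numeric limit stated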). As to conditions: NCI-H716 cells, at 10 µM, stronger effect = higher value.
Assay [7] can be described thus: HCT116 colon cancer cell growth inhibition, primary screen, CellTiter-Glo luminescence, NPC library (AID 1117342;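 active = compounds that lower survival of HCT116 colon cancer cells in the luminescence readout, no numeric limit stated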). As to conditions: at 20 µM (top of the series).
A short description of assay [8]: reduced SW480 viability measured with CellTiter-Glo, NPC library, primary (AID 1117343;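 active = compounds that lower viability of the colon cancer cells in the luminescence readout, with no numeric limit stated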). Particulars: CellTiter-Glo luminescence; at 20 µM (top of the series).
A short description of assay [9]: NPC library primary testing for decreased DLD-1 cell viability via CellTiter-Glo (AID 1117346;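 active = compounds that lower survival of DLD-1 colon cancer cells in the luminescence readout, no cutoff given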). Particulars: DLD-1 viability, CellTiter-Glo luminescence; at 20 µM (top of the series).
A short description of assay [10]: EMT-state selective cytotoxicity in co-culture – imaging, PC-3E GFP, TEM4-18 mCherry, primary screen (AID 1345086;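 active = compounds killing one labelled cell type while sparing the other, by normalised counts and ratio limits, not self-fluorescent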;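 for all read-outs here: cells exposed to compound for 72 h before imaging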;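 for red/green cell ratio (normalised): normalised mesenchymal count divided by normalised epithelial count so high means epithelial killing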). Particulars: PC-3E GFP / TEM4-18 mCherry co-culture, imaging cell counts, at 1 µM; for red/green cell ratio (normalised): actives lie on both sides.
The test system of assay [11] is Aerobactin synthetase IucA (Klebsiella pneumoniae hvKP1). The assay is described as follows: IucA enzyme inhibition, primary screen, biochemical, Spectrum library (AID 1346200; call rule not given here;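 note: 100% = wells without compound and 0% = wells lacking enzyme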). Particulars: malachite green pyrophosphate, A620, at 8 µM, stronger effect = lower value.
A short description of assay [12]: viability loss with induced miR-34 in A549 – imaging, A549 dox-inducible miR-34, nuclei and caspase counts, primary screen (AID 1347080;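 active = compounds whose cell count with miR-34 switched on is under 0.7 times the count with it off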). As to conditions: A549 miR-34 inducible, Hoechst nuclei count, 48 h.
Assay [13] in a line: MELAS cybrid and Rieske KO viability enhancers – cell-based, MELAS cybrids, Rieske KO mouse fibroblasts, CellTiter-Glo, primary screen (AID 1508586;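 active = mean z-score across replicates of 1.96 or higher in either the MELAS or the Rieske mutant cell line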;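 note: z relative to plate mean and SD of compound and empty wells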). Particulars: low glucose.
In assay [14] the target is NAD(+) hydrolase SARM1 (Homo sapiens) (UniProt Q6SZW1). The assay can be described thus: blocking NAD cleavage by SARM1 SAM-TIR – cell lysate, NAD-Glo luminescence (AID 1508614;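 active = compound whose remaining NAD level is above about 45 nM, limit read from the data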;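 note: higher remaining NAD means stronger inhibition of SARM1 NADase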). As to conditions: SAM-TIR HEK293T lysate NADase, at 1 µM, stronger effect = higher value.
For assay [15], the target named is Mitogen-activated protein kinase 7 (Homo sapiens) (UniProt Q13164). The assay is described as follows: Gal4-ERK5 driven luciferase induction – cell-based, HTS, primary screen (AID 1508626;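 active = luciferase signal above three times the same-plate solvent-only control wells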;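 note: luciferase driven by Gal4-ERK5 fusion binding five Gal4 sites before minimal TATA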). Particulars: HeLa Gal4-ERK5 transactivation, 18 h, at 5 µM, stronger effect = higher value.
The nature of assay [16]: galactose survival enhancers in mitochondrial complex I cybrids – cell-based, galactose medium, ATP luminescence, primary screen (AID 1645843;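 active = z-score of at least 1.8 in each of two replicates, scored against plate mean and spread of sample wells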;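 note: positive z means more ATP and so rescue of galactose-driven cybrid death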). Particulars: complex I mutant cybrid cells, 72 h, stronger effect = higher value.
For assay [17], the target named is 6-phosphogluconate dehydrogenase, decarboxylating (Homo sapiens) (UniProt P52209). The assay can be described thus: inhibition of human phosphogluconate dehydrogenase – biochemical, recombinant enzyme, NADPH absorbance, primary screen (AID 1159550;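 active = at least 20% inhibition of 6-phosphogluconate dehydrogenase activity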). Particulars: recombinant 6PGD, NADPH absorbance 341 nm; at 10 µM; stronger effect = higher value.
The mark [18] stands for this setting: measured here: epithelial PC-3E GFP cell survival.
[19] abbreviates: measured here: mesenchymal TEM4-18 mCherry cell survival.
The mark [20] stands for this setting: measured here: relative caspase fold change +Dox/-Dox.
Where [21] appears, read: measured here: total cells with miR-34 induction, stronger effect = lower value.
The mark [22] stands for this setting: measured here: total cells without miR-34 induction.

Sequence of Mitogen-activated protein kinase 7 (Homo sapiens) (Q13164 whole entry, looked up, the tested form may be a part): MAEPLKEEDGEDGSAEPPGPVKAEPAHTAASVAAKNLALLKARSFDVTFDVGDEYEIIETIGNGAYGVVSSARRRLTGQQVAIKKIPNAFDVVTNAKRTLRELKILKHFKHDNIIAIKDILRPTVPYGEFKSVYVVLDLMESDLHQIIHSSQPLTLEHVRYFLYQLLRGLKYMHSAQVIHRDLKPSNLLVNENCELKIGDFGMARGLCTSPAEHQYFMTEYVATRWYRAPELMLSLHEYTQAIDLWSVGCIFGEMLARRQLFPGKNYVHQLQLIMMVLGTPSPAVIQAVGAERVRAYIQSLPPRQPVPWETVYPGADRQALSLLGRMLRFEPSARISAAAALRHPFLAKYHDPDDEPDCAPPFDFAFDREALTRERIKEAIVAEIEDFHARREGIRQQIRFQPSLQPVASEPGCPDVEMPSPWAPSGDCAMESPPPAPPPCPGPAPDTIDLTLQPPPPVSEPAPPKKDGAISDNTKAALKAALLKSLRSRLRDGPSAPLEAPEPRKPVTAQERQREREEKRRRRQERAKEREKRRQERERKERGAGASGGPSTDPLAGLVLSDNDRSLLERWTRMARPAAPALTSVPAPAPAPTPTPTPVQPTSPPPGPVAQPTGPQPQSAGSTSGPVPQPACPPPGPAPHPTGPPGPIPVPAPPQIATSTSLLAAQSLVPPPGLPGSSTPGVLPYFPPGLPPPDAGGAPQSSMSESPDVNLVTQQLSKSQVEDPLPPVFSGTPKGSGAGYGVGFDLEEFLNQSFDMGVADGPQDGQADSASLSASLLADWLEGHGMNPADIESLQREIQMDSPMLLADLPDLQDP
Sequence of NAD(+) hydrolase SARM1 (Homo sapiens) (Q6SZW1 whole entry, looked up, the tested form may be a part): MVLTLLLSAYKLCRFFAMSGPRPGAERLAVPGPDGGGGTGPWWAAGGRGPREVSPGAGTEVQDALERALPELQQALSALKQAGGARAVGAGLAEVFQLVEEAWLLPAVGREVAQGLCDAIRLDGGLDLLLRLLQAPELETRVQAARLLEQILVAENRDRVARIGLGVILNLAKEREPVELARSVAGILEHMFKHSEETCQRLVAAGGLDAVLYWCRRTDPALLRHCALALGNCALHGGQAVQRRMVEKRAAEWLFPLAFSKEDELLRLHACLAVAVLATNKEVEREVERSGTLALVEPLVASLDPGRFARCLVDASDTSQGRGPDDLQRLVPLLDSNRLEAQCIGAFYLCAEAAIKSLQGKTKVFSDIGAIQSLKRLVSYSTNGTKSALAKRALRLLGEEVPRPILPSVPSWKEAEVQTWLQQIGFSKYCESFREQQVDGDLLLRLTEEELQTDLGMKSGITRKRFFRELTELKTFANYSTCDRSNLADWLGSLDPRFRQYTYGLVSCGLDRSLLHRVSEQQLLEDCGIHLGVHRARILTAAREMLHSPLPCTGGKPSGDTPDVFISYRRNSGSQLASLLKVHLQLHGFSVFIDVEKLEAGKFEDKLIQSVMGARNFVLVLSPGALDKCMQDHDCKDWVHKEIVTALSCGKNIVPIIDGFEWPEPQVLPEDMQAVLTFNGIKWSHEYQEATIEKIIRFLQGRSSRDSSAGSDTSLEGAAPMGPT
Sequence of 6-phosphogluconate dehydrogenase, decarboxylating (Homo sapiens) (P52209 whole entry, looked up): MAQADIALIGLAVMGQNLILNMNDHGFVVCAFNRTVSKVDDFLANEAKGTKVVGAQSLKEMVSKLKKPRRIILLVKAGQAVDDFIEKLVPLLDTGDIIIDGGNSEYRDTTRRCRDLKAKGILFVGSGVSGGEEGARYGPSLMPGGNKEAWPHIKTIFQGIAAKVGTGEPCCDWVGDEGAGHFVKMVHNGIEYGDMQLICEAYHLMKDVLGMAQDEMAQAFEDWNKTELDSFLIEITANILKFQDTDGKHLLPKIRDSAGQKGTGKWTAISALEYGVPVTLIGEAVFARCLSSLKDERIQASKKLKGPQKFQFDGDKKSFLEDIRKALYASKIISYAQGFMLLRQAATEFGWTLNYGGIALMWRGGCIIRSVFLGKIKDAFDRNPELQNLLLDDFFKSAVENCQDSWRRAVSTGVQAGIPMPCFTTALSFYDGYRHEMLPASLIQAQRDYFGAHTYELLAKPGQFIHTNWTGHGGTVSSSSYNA

For the compound `CCC(COC(=O)c1cc(OC)c(OC)c(OC)c1)(c1ccccc1)N(C)C` (centres undefined), the parasite load remaining in [1] is 36% (inactive). The viability in assay [1] worked out at 62.6%. Also, the nuclear beta-catenin stimulation was 5.9% (inactive) in [2] (at 10 µM) and 1.2% in assay [2] (stimulation, at 2 µM). The insulin secretion stimulation in [3] was 2.2% (inactive). Moreover, in assay [4], the viability decrease is 49% (inactive). Also, the tube area decrease in assay [5] was 19.3% (inactive). For the same compound, the GLP1 secretion stimulation in assay [6] was 5.8% (inactive). In addition, the inhibition of viability in assay [7] is 64.3% (active). Moreover, the values for the viability decrease (inhibition) in assay [8] and in assay [9] were 22.7% (inactive) and 20.6% (inactive), respectively. For the same compound, the red/green cell ratio (normalised) in assay [10] is 1 (inactive). The normalised cell number in [10] (setting [18]) and in assay [10] (setting [19]) was 1.04 in each case. For the same compound, the activity remaining in assay [11] is 102% (inactive). The fold change was 0.96 (inactive) and 0.993 (inactive) in assay [12] (stronger effect = lower value); 0.946 and 0.715 in assay [12] (setting [20]). Also, the cell count in assay [12] (setting [21]) is 9130 and 7380; in assay [12] (setting [22]), 9520 and 7430. For the same compound, the z-score in assay [13] (MELAS cybrid survival, CellTiter-Glo 48 h, stronger effect = higher value) was -0.0948 (inactive) and -0.436 (inactive); in [13] (Rieske KO mouse fibroblast survival, CellTiter-Glo 72 h) it was -0.0807 and -0.229; in [16] it was -1.25 (inactive). Further, the remaining NAD in [14] is 10 nM (inactive). For the same compound, in [15], the luciferase signal was 28 AU (inactive).

`COc1cc(N)c(Cl)cc1C(=O)NC1CN2CCC1CC2` (centres undefined): the parasite load remaining in assay [1] is 103% (inactive). In addition, the viability in assay [1] was found to be 107%. Besides, the nuclear beta-catenin stimulation in [2] (at 10 µM) is -1.2% (inactive); in assay [2] (stimulation, at 2 µM) it was 0%. The insulin secretion stimulation in assay [3] is 3% (inactive). Besides, the viability decrease in assay [4] is 0.8% (inactive). Further, in assay [5], the tube area decrease is -1.2% (inactive). For the same compound, in assay [6], the GLP1 secretion stimulation was 6.7% (inactive). In assay [7], the inhibition of viability was 15.8% (inactive). In addition, the values for the viability decrease (inhibition) in [8] and in assay [9] were -5.8% (inactive) and 1.7% (inactive), respectively. The fold change was 0.946 (inactive) in assay [12] (stronger effect = lower value); 0.971 (inactive) in assay [12] (stronger effect = lower value, cell number ratio, induced over uninduced); 1.7 and 0.526 in assay [12] (setting [20]). Moreover, the cell count in assay [12] (setting [21]) was 9370 and 10300; in [12] (setting [22]), 9910 and 10600. For the same compound, the z-score in assay [16] was 0.86 (inactive) and -0.355 (inactive).

In the case of `CN[C@@H](C)[C@H](O)c1ccccc1`, the nuclear beta-catenin stimulation in [2] (at 10 µM) was 1.4% (inactive); in [2] (stimulation, at 2 µM), 0.6%. Also, the insulin secretion stimulation in assay [3] is 0% (inactive). For the same compound, in [4], the viability decrease was -2.5% (inactive). For the same compound, the tube area decrease in assay [5] is -1.6% (inactive). The GLP1 secretion stimulation in assay [6] was 0.8% (inactive). Besides, in assay [7], the inhibition of viability was -12.5% (inactive). Besides, the viability decrease (inhibition) in assay [8] was 5.5% (inactive); in [9] it was -4.6% (inactive). Further, the inhibition in assay [17] was 16.5% (inactive).

Consider `O=C1C2CC=CCC2C(=O)N1SC(Cl)(Cl)Cl` (centres undefined), for which the nuclear beta-catenin stimulation in assay [2] (at 10 µM) is 14.9% (active); in assay [2] (stimulation, at 2 µM) it was 44.5%. In addition, the insulin secretion stimulation in [3] is 0.6% (inactive). In addition, the viability decrease in assay [4] was 98.9% (active). The tube area decrease in assay [5] is 108% (active). For the same compound, the GLP1 secretion stimulation in assay [6] was 0.3% (inactive). Besides, in [7], the inhibition of viability was 99.3% (active). Besides, the viability decrease (inhibition) in [8] and in assay [9] was 102% (active) each time. For the same compound, the red/green cell ratio (normalised) in assay [10] (counts scaled to control wells, 1 = unselective) is 1.09 (inactive). In addition, the figures for the normalised cell number in [10] (setting [18]) and in assay [10] (setting [19]) were 1.03 and 1.13, respectively.

Consider `NC1=NC(=O)C(c2ccccc2)O1` (centres undefined), for which the parasite load remaining in assay [1] is 109% (inactive). Further, the viability in assay [1] stood at 79.6%. In addition, the nuclear beta-catenin stimulation in [2] (at 10 µM) is 1% (inactive); in assay [2] (stimulation, at 2 µM), 0.5%. The insulin secretion stimulation in [3] was -0.9% (inactive). In addition, in assay [4], the viability decrease was -2.4% (inactive). Moreover, the tube area decrease in assay [5] was 1.1% (inactive). The GLP1 secretion stimulation in [6] was 3.5% (inactive). In addition, the inhibition of viability in assay [7] is -21.1% (inactive). Further, the viability decrease (inhibition) was 36.7% (inactive) in [8] and -5.1% (inactive) in [9]. Further, the fold change in [12] (stronger effect = lower value) was 0.967 (inactive); in [12] (setting [20]) it was 2.22. Further, the cell count in assay [12] (setting [21]) is 9620; in [12] (setting [22]) it was 9950. For the same compound, the z-score in [16] was 0.395 (inactive).
